# Bioassay records from PubChem.
# Only some compounds are listed: those with a hit (about 9.2% of all), similar ones and a draw of the others.
# Rab9 prom act = activators of Rab9 promoter. Huh7 Rab9 promoter-luciferase reporter, luminescence, 24 h. actives 2.8% (n = 320,000). Potency, µM (top dose mostly 9.22 µM), without a hit: at the highest dose activation, negative = inhibition, most hits filed as activators. AID 485297; further: % of control where 0% means no effect; nearly all actives have a fitted effect of over 60% in size
#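 Rab9 promoter-driven luciferase in stably transfected Huh7 cells; 1500 cells/well rested 2 h, exposed to compound in DMSO for 24 h at 37 °C, 5% CO2. Luminescence read 10 min after adding luciferase reagent at ambient temperature.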
# NPC1 prom act = activates the NPC1 promoter; Huh7 NPC1 promoter luciferase reporter, 24 h; Potency, µM (series often up to 9.22 µM), for inactives: top-dose activation, hits mostly activators; actives 2.4% (n = 320,000); AID 485313; further: % of control where 0% means no effect; nearly all actives have a fitted effect of over 60% in size
#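 Readout is luciferase luminescence, reflecting NPC1 promoter activation in stably transfected Huh7 cells after 24 h compound exposure at 37 °C in reduced-serum medium with 10% FBS.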
# ELG1 DNA repair = ELG1-dependent DNA repair inhibition | actives 2.3% (n = 330,000) | AID 504467 | Potency, µM (top dose mostly 46.1 µM), without a hit: at the top dose activity change, negative = inhibition, hits mostly inhibitors | HEK293T ELG1-luciferase reporter, luminescence, 16 h; DNA damage induced by 5-fluorouridine; further: on the % scale 0 is the no-effect control and ±100 the full control effect; nearly all actives have a fitted effect of over 55% in size
#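 In this reporter screen, reduction of luminescence relative to DMSO vehicle indicated activity. Compounds and 5-fluorouridine were added together to 2,000 cells per well, incubated for 16 hr at 37 °C, then developed with ONE-Glo.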
# SMN2 splice up = enhancers of SMN2 splice variant expression | HEK293 SMN2-luciferase splicing reporter, luminescence, 30-36 h | Potency, µM (series often up to 46.1 µM), without a hit: top-dose activity change, positive = activation, hits mostly activators | actives 2.8% (n = 210,000); further: % of control where 0% means no effect; nearly all actives have a fitted effect of over 55% in size
#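 HEK293 cells carry an SMN2 […]–luciferase reporter in which exon 7 inclusion puts luciferase in frame. Cells were plated 10-12 h before compound addition, then incubated 30-36 h at 37C. ONE-Glo luminescence was read; sodium butyrate at 4.5 mM final served as control.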
# ELG1 genotox = genotoxicity induction in ELG1-luciferase HEK293T cells; HEK293T ELG1-luciferase reporter, luminescence, 16 h; actives 1.3% (n = 330,000); Potency, µM (highest dose often 46 µM), inactives show at the top dose activity change, positive = activation, most hits filed as activators; further: % of control where 0% means no effect; nearly all actives have a fitted effect of over 60% in size
#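 Step 1: seed 2,000 HEK293T ELG1-luciferase cells per well. Step 2: add compound or DMSO, incubate 16 hr at 37 °C. Step 3: ONE-Glo, 30 min at room temperature, read luminescence.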
# FLuc modulator = firefly luciferase modulation, counter-screen for miR-21 project. P08659. purified FLuc, Km substrates, luminescence inhibition. Potency, µM (highest dose often 57.5 µM), for inactives: at the highest dose activity change, negative = inhibition, actives largely listed as inhibitors. actives 6.9% (n = 360,000). AID 588342;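 further: plate controls were vehicle for no effect and reference inhibitor for full effect; nearly all actives have a fitted effect of over 55% in size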
# Target sequence (P08659 whole entry, looked up): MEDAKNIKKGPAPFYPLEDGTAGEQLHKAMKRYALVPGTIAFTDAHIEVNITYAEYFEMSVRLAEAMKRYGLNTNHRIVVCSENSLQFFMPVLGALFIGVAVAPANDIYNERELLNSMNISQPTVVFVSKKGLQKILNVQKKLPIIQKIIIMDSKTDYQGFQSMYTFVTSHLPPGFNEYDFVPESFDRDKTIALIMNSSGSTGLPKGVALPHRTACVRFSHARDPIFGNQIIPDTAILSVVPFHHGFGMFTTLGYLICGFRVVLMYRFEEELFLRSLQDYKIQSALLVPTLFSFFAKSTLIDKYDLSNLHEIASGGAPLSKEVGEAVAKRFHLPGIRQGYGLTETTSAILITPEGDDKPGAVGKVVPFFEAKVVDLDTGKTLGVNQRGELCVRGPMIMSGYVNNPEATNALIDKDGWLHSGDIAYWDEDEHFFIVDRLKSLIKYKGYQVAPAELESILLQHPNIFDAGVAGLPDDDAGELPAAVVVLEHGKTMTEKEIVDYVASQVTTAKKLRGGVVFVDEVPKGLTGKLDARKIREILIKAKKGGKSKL
#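 Purified P. pyralis luciferase, 10 nM final, with Km-level 10 uM D-luciferin and 10 uM ATP in 50 mM Tris acetate pH 7.5, 10 mM Mg acetate, 0.01% Tween-20, 0.05% BSA; 6-point qHTS titration about 60 µM downward; luminescence read.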
# Numbers without * were called inactive; ? = inconclusive; nt = no result given; ! = not confirmed by another sample; [ ] = dose if it differs, or a comment. The call rests on the fitted dose curve; in most records, active means well fitted curve in the direction sought with a large enough effect; inconclusive means small, poorly fitted or top-dose-only effect, or another doubt; inactive means no such curve, though single readings can be large; an effect the other way counts as inactive or inconclusive. Potency means the concentration at half of the fitted maximal effect.
SMILES,Rab9 prom act,NPC1 prom act,ELG1 DNA repair,SMN2 splice up,ELG1 genotox,FLuc modulator
N#C/C(=C\c1ccccc1)C(=O)Nc1ccccn1,5%,0%,12%,nt,0%,15µM*
O=C1NC(=S)S/C1=C\c1coc2ccccc2c1=O,?,5%,17%,2%,8%,19µM*
COc1cccc(C(=O)NCCS(=O)(=O)NC(C)CCc2ccccc2)c1 (centres undefined),-4%,-2%,1%,nt,-7%,4%
O=C(/C=C/c1ccc(Cl)cc1)N1CCN(c2ccc([N+](=O)[O-])c(N3CCOCC3)c2)CC1,-4%,1%,18µM*,-70%,-5%,?
O=C(COc1ccc(F)cc1)Nc1ccc(Cl)c(-c2nc3ccccc3[nH]2)c1,nt,nt,nt,nt,nt,-13%
COc1cc(-c2c(-c3ccsc3)sc3ccccc23)cc(OC)c1OC,-2%,1%,27%,nt,-1%,0%
COc1ccc(-c2nc(CSCC(=O)NC3CCCc4ccccc43)c(C)o2)cc1OC (centres undefined),-10%,-1%,16µM*,-8%,-12%,-1%
Cc1cc(C(=O)COC(=O)C2COc3ccccc3O2)c(C)n1CC1CCCO1 (centres undefined),-8%,1%,2%,-4%,-1%,4.8µM*
CSc1ncc2c(n1)-c1ccccc1N(Cc1ccccc1)S2(=O)=O,nt,nt,nt,nt,nt,-17%
COc1ccc(-c2nc(CS(=O)CC(=O)NC3CCCc4ccccc43)c(C)o2)cc1OC (centres undefined),-4%,2%,?,-1%,5%,5%
Cc1nc(NCC2CCCO2)c2nnn(Cc3c(F)cccc3Cl)c2n1 (centres undefined),-2%,-3%,-18%,-12%,-2%,-2%
CC(=O)Nc1cccc(-c2cn3ccccc3n2)c1,27%,16%,?,?,13%,19µM*
N#CCCS(=O)(=O)c1ccccc1,nt,nt,nt,17%,nt,nt
Cc1cc(NC(=O)c2coc(=O)c(Br)c2)ccc1C(C)C,?,18%,?,nt,?,5.4µM*
O=c1oc(-c2cccs2)nc2sc3c(c12)CCCC3,4%,15%,?,?,1%,2.4µM*
O=C(c1ccc2c(=O)n3c(nc2c1)CCCCC3)N1CCN(C(c2ccccc2)c2ccccc2)CC1,0%,1%,23µM*,-42%,-16%,0%
Cc1cc(C(=O)NNc2ccc(C)c(C)c2)no1,22%,15%,8.2µM*,nt,18%,-17%
COC(=O)c1sc2ccccc2c1-n1cccc1C(=O)C(=O)Nc1ccc(F)cc1,-4%,-8%,15µM*,-24%,-1%,-3%
CC(=O)OC1CC[C@]2(C)C(CC[C@@]3(C)C2C(=O)C=C2C4C(C)C(C)CC[C@@]4(C(=O)O)CCC23C)C1(C)C (some centres undefined),nt,nt,nt,-9%,nt,nt
N/C(=C/C(=O)c1ccccc1O)C(F)(F)F,6%,13%,6%,-9%,3%,?
O=C(Nc1cccc(Cl)c1)c1ccc2c(=O)n3c(nc2c1)CCCCC3,0.89µM*,1.6µM*,?,?,?,3.4µM*
c1ccc(-c2ccc3[nH]ccc3c2)cc1,-2%,?,?,nt,?,?
Cc1cc(C)nc(Nc2ncc(O)n2-c2ccc(Br)cc2)n1,-11%,-2%,?,-12%,-3%,0%
COC(=O)c1ccc(N2CCC(C)CC2)c(N)c1,?,?,?,7%,18µM*,12µM*
CCCCCCCCCCCCCCCCCCc1ccc(C(=O)/C=C/C(=O)O)cc1,nt,nt,nt,7%,nt,nt
SMILES,Rab9 prom act,NPC1 prom act,ELG1 DNA repair,SMN2 splice up,ELG1 genotox,FLuc modulator
COc1cc(C2Nc3ccccc3NC3=C2C(=O)CC(C)(C)C3)cc(OC)c1OC(C)=O (centres undefined),4%,7%,7%,nt,-6%,1%
Cc1ccc(N(C)C(=O)C2CCCN2S(=O)(=O)c2ccc3c(c2)n(C)c(=O)c(=O)n3C)cc1 (centres undefined),-12%,-3%,2%,nt,-1%,2%
CC(C)(C)C(=O)Nc1ccc(C(=O)COC(=O)C2CC2)cc1,3.5µM*,?,?,nt,11%,7.6µM*
CC(C)CSC1=NSC2=NC(=O)/C(=C\c3cccs3)C(=N)N12,12%,25%,?,?,-1%,?
CCOc1ccc(NC(=O)CC2C(=O)N(c3cccc(OC)c3)C(=O)N2CCOC)cc1 (centres undefined),7%,0%,0%,nt,0%,-3%
Cc1ccc(NC(=O)COc2ccc3oc4c(c3c2)CCCC4)nc1,-1%,0%,12%,0%,3%,10%[2.3 µM]
Cc1[nH]n(-c2ccccc2)c(=O)c1N=Nc1c(O)cc(S(=O)(=O)N(C)C)c2ccccc12,-40%,-34%,4.1µM*,nt,-36%,?
Cc1ccc(NC(=O)Nc2nnc(-c3ccccc3F)s2)cc1,?,?,?,nt,9%,-12%
c1ccc(Oc2cc(-n3cccn3)ncn2)cc1,3.2µM*,?,?,22µM*,8.2µM*,12µM*
COc1cc(C(=O)Nc2nc3ccccc3[nH]2)cc(OC)c1OC,-2%,7%,?,15%,-1%,?
CN(C)S(=O)(=O)c1cccc(NC(=S)Nc2cccc3cnccc23)c1,-14%,-5%,21µM*,nt,-14%,?
CC(C)c1nc2oc3c(NCc4cccnc4)ncnc3c2c2c1CCC2,-4%,0%,8.2µM*,-17%,3%,0%
Cc1ccc(NC(=O)CC(C)S(=O)(=O)c2ccc3c(c2)NC(=O)CO3)c(C)c1 (centres undefined),nt,nt,nt,nt,nt,-2%
CCc1c(C)sc(NC(=O)c2cc(-c3ccc(OC)cc3)on2)c1C#N,nt,nt,nt,-5%,nt,-3%
COc1cc(/C=C(\C#N)c2nc3c(s2)CCCC3)ccc1O,?,?,?,22µM*,11µM*,6µM*
O=C(NCCN1CCOCC1)c1cc(-c2ccc(Cl)cc2Cl)on1,5%,27%,?,nt,23%,11µM*
CCOc1cc(C(=O)Nc2ccccc2F)cc(Br)c1OCC,-7%,-2%,?,-11%,-5%,-5%
COc1cc(NS(=O)(=O)c2cc(Br)cc3c2N(C(=O)C2CC2)CC3)cc(OC)c1,nt,nt,nt,nt,nt,-1%
O=C(Nc1ccc(Cl)c(Cl)c1)C1=Cc2ccccc2OC1,2.5µM*,?,?,?,?,11µM*
O=C(N/N=C/C1CC=CCC1)c1ccc(Cl)cc1O (centres undefined),3%,2%,9%,26%,2%,19µM*
O=C(c1cc(-c2cccs2)on1)N1CCOCC1,?,2.8µM*,?,?,?,19µM*
